A selection: hits, their analogues and other compounds. The true share with any hit is near 6.7%.
C diff growth – blocks growth of Clostridium difficile | AID 1259249 | 86,000 compounds, 0.25% hits | Clostridium difficile clinical isolate growth, OD600, 24 h; active compounds read low | growth activity, negative = inhibition, % at 16 µg/mL (by protocol);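 active = mean growth activity at or below -80% and every replicate also at or below -80%; inconclusive = mean at or below -80% but some replicate above -80%; inactive = mean growth activity above -80%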;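 note: 0% = DMSO wells and -100% = levofloxacin 16 µg/mL wells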
T cruzi growth-1 – T. cruzi proliferation inhibition; T. cruzi beta-gal in NIH3T3, GalScreen luminescence, 90 h; AID 624255; 77,000 compounds, 5.9% hits; inhibition, % at 8.34 µM;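 active = mean inhibition above about 93%, with at least 55% of replicates each passing it, limit read from the data, passing the limit was not always enough; inconclusive = only one of those two conditions holds; inactive = neither condition holds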
Pf Dd2 growth – blocks growth of Plasmodium falciparum Dd2 parasites; P. falciparum Dd2 growth, SYBR Green, 72 h; active compounds read low; activity change, % at 10 µM; 94,000 compounds, 2.3% hits; in the data active = activity change below about -80%; inconclusive = no clear call, values can overlap the other calls
T cruzi growth-2 – Trypanosoma cruzi proliferation inhibition; T. cruzi beta-gal in NIH3T3, GalScreen luminescence, 90 h; inhibition, % at 8.35 µM; shares compounds with T cruzi growth-1; 5,600 compounds, 72% hits;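 active = mean replicate inhibition above about 95% and at least 55% of replicates individually reaching it, limit read from the data; inconclusive = only one of the two criteria is met; inactive = neither criterion is met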
T cruzi growth-3 – Trypanosoma cruzi proliferation inhibition; shares compounds with T cruzi growth-1; T. cruzi beta-gal in NIH3T3, GalScreen luminescence, 90 h; inhibition, % at 2.09 µM; 5,600 compounds, 21% hits; AID 651740;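 active = mean inhibition above about 95%, with at least 55% of replicates also reaching it, limit read from the data; inconclusive = meets just one of the two conditions; inactive = meets neither condition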;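 note: plate controls were neutral control median for no effect and positive control median for full effect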
NIH3T3 tox – NIH/3T3 (mouse) viability loss | 5,600 compounds, 14% hits | NIH/3T3 viability, CellTiter-Glo ATP luminescence, 90 h | AID 651742 | cytotoxicity (signal decrease), % at 8.35 µM | shares compounds with T cruzi growth-1;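 active = mean signal decrease across replicates above about 35% based on untreated-well scatter, with enough replicates individually passing, limit read from the data; inconclusive = no rule stated though some were filed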;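 note: 0% = median of neutral control wells and 100% = median of positive control wells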
NIH3T3 tox 2 – kills mouse NIH/3T3 fibroblasts. NIH/3T3 viability, CellTiter-Glo ATP luminescence, 90 h. inhibition, % at 24.9 µM. shares compounds with T cruzi growth-1. 5,600 compounds, 56% hits;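 active = mean loss of cell viability signal at or above a set limit, and enough replicates individually reaching it; inconclusive = meets only the mean limit or only the replicate share; inactive = meets neither condition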;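 note: 0% = median of neutral control wells and 100% = median of positive control wells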
Active calls of the source: *; ? = inconclusive; . = no result shown; ! = a repeat was not active.

SMILES	C diff growth	T cruzi growth-1	Pf Dd2 growth	T cruzi growth-2	T cruzi growth-3	NIH3T3 tox	NIH3T3 tox 2
CCCN(C)C[C@@H]1Oc2cc(C#CCOC)ccc2S(=O)(=O)N([C@@H](C)CO)C[C@@H]1C	3.1	11.3	-71.9	.	.	.	.
COc1ccc(NC(=O)N(C)C[C@@H]2Oc3c(NC(=O)Nc4ccc(C(F)(F)F)cc4)cccc3C(=O)N([C@@H](C)CO)C[C@@H]2C)cc1	18.4	-15.6	-28.8	.	.	.	.
OC[C@@H]1[C@H](c2ccc(/C=C/c3ccccc3)cc2)[C@H]2CN(Cc3cccnc3)CCCCN12	12.9	48.0	-74.2	.	.	.	.
CC(C)NC(=O)Nc1ccc2c(c1)C(=O)N([C@H](C)CO)C[C@@H](C)[C@H](CN(C)S(=O)(=O)c1ccc(Cl)cc1)OCCCC[C@@H](C)O2	9.5	72.5	-76.2	.	.	.	.
CCCNC(=O)N1CC2(CCN(C(=O)CC)CC2)c2c(n(C)c3cc(OC)ccc23)[C@H]1CO	0.6	.	19.8	.	.	.	.
Cc1ccc(S(=O)(=O)N(C)C[C@H]2OCCCC[C@H](C)Oc3ccc(NS(=O)(=O)c4ccc(F)cc4)cc3C(=O)N([C@H](C)CO)C[C@H]2C)cc1	-0.8	116.2*	-79.8	98.5*	72.1	-32.5	39.6*
Cn1cnc(S(=O)(=O)N2CCCCN3[C@H](C2)[C@H](c2ccc(C#CC4CCCC4)cc2)[C@@H]3CO)c1	-5.1	31.9	-16.6	.	.	.	.
C[C@H]1CN([C@@H](C)CO)S(=O)(=O)c2ccc(C#CC3CCCCC3)cc2O[C@@H]1CN(C)C	16.2	109.2*	-47.8	109.0*	81.3	17.6	103.7*
CCC(=O)N(C)C[C@H]1Oc2cc(C#Cc3ccncc3)ccc2S(=O)(=O)N([C@H](C)CO)C[C@H]1C	2.7	107.2*	-44.7	38.4	35.9	12.9	37.8*
COc1cccc(S(=O)(=O)N(C)C[C@@H]2Oc3ncc(C#Cc4ccc(F)cc4)cc3C(=O)N([C@H](C)CO)C[C@@H]2C)c1	-1.9	107.6*	-53.9	102.8*	63.3	22.2	12.3
COCC#Cc1ccc([C@@H]2[C@H]3CN(C(=O)CN(C)C)CCCCN3[C@H]2CO)cc1	-2.0	109.1*	6.0	?	13.3	-11.9	6.1
COc1cccc(S(=O)(=O)N(C)C[C@@H]2Oc3ncc(C#CCC(C)C)cc3C(=O)N([C@H](C)CO)C[C@@H]2C)c1	-1.8	-22.1	-14.9	.	.	.	.
C[C@@H]1CCCCO[C@H](CN(C)C(=O)c2ccncc2)[C@H](C)CN([C@H](C)CO)C(=O)c2cc(NC(=O)c3ccccc3)ccc2O1	-0.7	97.1*	-7.3	23.5	-16.6	12.0	10.7
O=C(Cc1ccccn1)NCC[C@H]1CC[C@H](NC(=O)Nc2ccc(Cl)cc2)[C@H](CO)O1	-0.1	-32.0	-12.7	.	.	.	.
CCCC(=O)Nc1ccc2c(c1)C(=O)N(C)C[C@@H](OC)[C@H](C)CN(Cc1cc(F)ccc1F)[C@H](C)CO2	.	68.9	-64.1	.	.	.	.
COc1ccc(CN(C)C[C@@H]2OCCCC[C@H](C)Oc3ccc(NC(=O)Nc4ccc5c(c4)OCO5)cc3C(=O)N([C@@H](C)CO)C[C@@H]2C)cc1	.	102.1*	-68.5	100.1*	91.1	68.1*	80.3*
COCC#Cc1ccc([C@@H]2[C@@H](CO)N3CCCCN(S(=O)(=O)c4ccccc4C)C[C@@H]23)cc1	6.6	30.5	4.8	.	.	.	.
COCC#Cc1cnc2c(c1)C(=O)N([C@H](C)CO)C[C@@H](C)[C@H](CN(C)Cc1ccc(-c3ccccc3)cc1)O2	11.4	118.5*	-69.0	108.2*	39.4	20.2	102.4*
C[C@H]1CN([C@@H](C)CO)C(=O)c2cc(C#CC3CCCC3)cnc2O[C@@H]1CN(C)C(=O)c1ccncc1	.	.	0.9	.	.	.	.
C[C@@H]1CCCCO[C@@H](CN(C)C(=O)Cc2ccccc2)[C@@H](C)CN([C@H](C)CO)C(=O)c2cc(NC(=O)Nc3ccc(C(F)(F)F)cc3)ccc2O1	7.7	84.3	-22.1	.	.	.	.
COc1cccc(S(=O)(=O)N(C)C[C@@H]2Oc3ncc(C#CCN(C)C)cc3C(=O)N([C@H](C)CO)C[C@H]2C)c1	1.2	96.0*!	-1.9	?	84.0	13.3	16.9
O=C(C[C@@H]1CC[C@H]2[C@@H](COC[C@H](O)CN2CCC(F)(F)F)O1)NCC1CCCCC1	-2.3	109.0*	-12.7	45.8	13.2	8.3	-0.8
C[C@H](CO)N1C[C@H](C)[C@@H](CN(C)C(=O)Nc2ccc(F)cc2)Oc2cc(/C=C/c3ccccc3)ccc2S1(=O)=O	7.7	124.2*	-66.9	108.9*	97.9*	-1.3	?
COc1ccc(C#Cc2cnc3c(c2)C(=O)N([C@@H](C)CO)C[C@H](C)[C@@H](CN(C)C(=O)CC2CC2)O3)cc1	-2.1	96.8*	-66.8	60.1	30.5	-7.7	25.5
O=C(c1cccc(F)c1)N1CC[C@@H]2[C@@H](CO)Nc3ccc(C#Cc4ccccc4)cc3[C@@H]21	69.2	.	-43.9	.	.	.	.
SMILES	C diff growth	T cruzi growth-1	Pf Dd2 growth	T cruzi growth-2	T cruzi growth-3	NIH3T3 tox	NIH3T3 tox 2
CC(C)C#Cc1ccc2c(c1)O[C@@H](CN(C)C(=O)C1CCCCC1)[C@@H](C)CN([C@@H](C)CO)S2(=O)=O	10.9	?	-29.7	102.3*	83.0	17.3	106.9*
C[C@@H]1CN([C@H](C)CO)C(=O)c2cc(NC(=O)Nc3cccc4ccccc34)ccc2O[C@@H](C)CCCCO[C@H]1CN(C)C(=O)Nc1ccc(C(F)(F)F)cc1	-9.2	88.7	-59.0	.	.	.	.
C[C@@H]1CN([C@@H](C)CO)S(=O)(=O)c2ccc(C#CC3CC3)cc2O[C@@H]1CN(C)Cc1ccccc1	3.3	37.2	-40.3	.	.	.	.
COc1ccc(S(=O)(=O)N[C@@H]2CC[C@H](CCNC(=O)CN3CCOCC3)O[C@@H]2CO)cc1	-6.4	-17.2	-3.4	.	.	.	.
C[C@@H]1CN([C@H](C)CO)S(=O)(=O)c2ccc(C#CC3CC3)cc2O[C@@H]1CN(C)C(=O)CN(C)C	-16.4	24.6	-26.6	.	.	.	.
C[C@H](CO)N1C[C@H](C)[C@H](CN(C)Cc2ccc(C(=O)Nc3ccccc3N)cc2)Oc2ccc(NC(=O)Nc3ccccc3)cc2C1=O	-4.1	41.7	-70.3	.	.	.	.
COc1cccc(NC(=O)N(C)C[C@@H]2Oc3cc(C#Cc4ccncc4)ccc3S(=O)(=O)N([C@@H](C)CO)C[C@@H]2C)c1	9.2	49.4	-79.2	.	.	.	.
O=C(c1ccccn1)N1CC[C@@H]2[C@H]1c1cc(-c3ccc(F)cc3)ccc1N[C@@H]2CO	-0.7	105.2*	16.3	107.3*	63.1	15.0	30.2*

Compound activity: PubChem BioAssay, Broad Institute
